From PubChem BioAssay (NCI)
About 83,000 compounds went through this panel and 20% of them were active in at least one assay; those are over-represented in the sample as a whole.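 Results are percent growth after 48 hours of single-concentration exposure. 100 means growth as in untreated cells, lower positive values show inhibition; negative values down to -100 show cell death.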 Unmarked numbers belong to inactive results. Rule for the calls: active = growth percent below 10; inactive = the rest.

Tested on: HL-60(TB) leukemia
Experiment: NCI-60 one-dose screen, 48 h (100 = growth as untreated, 0 = no growth, -100 = all killed)
Settings: 10 µM unless noted

| SMILES | growth |
| --- | --- |
| CC(=O)NS(=O)(=O)c1ccc(NC(=O)CSC2=NC(c3ccccc3)C(C(C)=O)=C(C)N2)cc1 (centres undefined) | 97.4% |
| Cc1ccc(-c2nc(C#N)c(S(=O)(=O)N3CCN(S(=O)(=O)c4ccc(Cl)cc4)CC3)o2)cc1 | 79.9% |
| COc1ccc(C(=O)/C=C/c2ccc(Oc3nc(Nc4ccc(F)cc4)nc(N(C)C)n3)c(OC)c2)cc1 | 48.1% |
| O=C1NC2C=CC=CC2/C1=C1/SC(=S)N(C2CC(=O)N(c3ccc(Br)cc3)C2=O)C1=O (centres undefined) | 58.9% |
